Data on nine compounds can be found in PubChem BioAssay.

Active and inactive are the calls of the source. Unless noted, no rule for the calls is given here.

Assay [1] is described as follows: A549 cell viability effects, profiling panel, calcein-AM fluorescence, 48 h, basal (AID 1162). Also: test concentration not given here. The following applies: higher = more signal.
Assay [2] can be described thus: adipocyte viability effects, profiling panel, cell-based, 3T3-L1 adipocytes, calcein-AM fluorescence, 48 h, basal (AID 1163). Also: test concentration not given here. The following applies: 3T3-L1 adipocytes viability, higher = more signal.
Assay [3] can be described thus: HepG2 cell viability effects, profiling panel, calcein-AM fluorescence, 48 h, basal (AID 1164). Also: test concentration not given here. The following applies: higher = more signal.
Assay [4] in a line: MM1S cell viability effects, profiling panel, calcein-AM fluorescence, 48 h, basal (AID 1165).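 Also: viability of MM1S multiple myeloma cells under basal unstimulated conditions; test concentration not given here.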 Conditions: higher = more signal.
Assay [5] is described as follows: basal RPMI8226 viability, no added stimulus, profiling panel, cell-based, calcein-AM fluorescence, 48 h, PK04 Diversity Set (AID 1166).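 Also: cells grown under basal conditions without added stimulus; test concentration not given here.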 The following applies: RPMI8226 myeloma viability, higher = more signal.
A short description of assay [6]: basal HepG2 mitochondrial membrane potential changes, profiling panel, cell-based, JC-1 fluorescence, 24 h, 100 nL compound (AID 1167). Also: test concentration not given here. Conditions: higher = more signal.
A short description of assay [7]: basal 3T3-L1 adipocyte mitochondrial potential changes, profiling panel, cell-based, JC-1 fluorescence, 3T3-L1 adipocytes, 24 h, 100 nL compound (AID 1168). Also: test concentration not given here. The following applies: JC-1 mitochondrial fluorescence, higher = more signal, called active from +8 up or from −8 down.
Assay [8] in a line: basal RPMI8226 mitochondrial membrane potential changes, profiling panel, cell-based, JC-1 fluorescence, 24 h, 100 nL compound (AID 1169). Also: test concentration not given here. The following applies: RPMI8226 myeloma, JC-1 mitochondrial potential fluorescence, higher = more signal.
A short description of assay [9]: basal MM1S mitochondrial membrane potential changes, profiling panel, cell-based, JC-1 fluorescence, 24 h, 100 nL compound (AID 1170). Also: test concentration not given here. The following applies: higher = more signal.
Assay [10] is described as follows: A549 lung cancer cell viability effects, profiling panel, resazurin fluorescence, 24 h, PK04 Diversity Set (AID 1171). Also: test concentration not given here. Conditions: higher = more signal, called active from +8 up or from −8 down. In general terms: Alamar Blue is a resazurin reagent that responds to reducing activity.
Assay [11] in a line: HepG2 liver cancer cell viability effects, profiling panel, resazurin fluorescence, 24 h, PK04 Diversity Set (AID 1172). Also: test concentration not given here. The following applies: higher = more signal.
The nature of assay [12]: basal S. cerevisiae growth modulation, no modifier, primary screen, OD600, strain BY4716, 24 h, basal condition (AID 1173). Conditions: OD600, 24 h, higher = more signal, called active from +8 up or from −8 down.
Assay [13] is described as follows: MM1S myeloma cell viability, profiling panel, resazurin fluorescence, basal, 24 h, PK04 Diversity Set (AID 1174).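 Also: MM1S multiple myeloma cell line; test concentration not given here.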 The following applies: higher = more signal, called active from +8 up or from −8 down.
Assay [14] deals with Dihydroorotate dehydrogenase (quinone), mitochondrial (Plasmodium falciparum (isolate 3D7)) (UniProt Q08210). The assay can be described thus: PfDHODH enzyme inhibitors, primary screen, biochemical, C-terminal His tag, absorbance 600 nm (AID 1175).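 Also: recombinant parasite enzyme with a five histidine tag at its C terminus; test concentration not given here.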 Conditions: DCIP absorbance 600 nm, higher = more signal, called active from +8 up or from −8 down.
Chain of Dihydroorotate dehydrogenase (quinone), mitochondrial (Plasmodium falciparum (isolate 3D7)) (Q08210 whole entry, looked up): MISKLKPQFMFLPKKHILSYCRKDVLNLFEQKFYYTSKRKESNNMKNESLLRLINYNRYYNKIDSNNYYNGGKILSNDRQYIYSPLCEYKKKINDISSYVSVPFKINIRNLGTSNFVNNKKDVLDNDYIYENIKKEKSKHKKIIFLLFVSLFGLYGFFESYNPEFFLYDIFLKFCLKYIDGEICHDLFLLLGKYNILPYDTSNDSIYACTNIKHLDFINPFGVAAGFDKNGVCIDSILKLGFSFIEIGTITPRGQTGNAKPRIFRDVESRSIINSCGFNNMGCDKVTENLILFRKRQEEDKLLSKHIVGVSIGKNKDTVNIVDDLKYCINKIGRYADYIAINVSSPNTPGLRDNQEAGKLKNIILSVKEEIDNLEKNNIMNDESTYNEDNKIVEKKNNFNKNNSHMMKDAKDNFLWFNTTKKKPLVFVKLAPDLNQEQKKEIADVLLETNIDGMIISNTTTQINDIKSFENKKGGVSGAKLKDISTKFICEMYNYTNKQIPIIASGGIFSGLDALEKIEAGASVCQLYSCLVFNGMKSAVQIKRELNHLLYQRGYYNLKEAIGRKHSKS
Assay [15] can be described thus: P. aeruginosa biofilm formation inhibitors, primary screen, strain PAO1, LB-PBS medium, absorbance 600 nm (AID 1176). Also: test concentration not given here. Conditions: P. aeruginosa PAO1 growth/biofilm, A600, 12 h; higher = more signal.
Assay [16] in a line: S. cerevisiae RM11-1a growth modifiers, primary screen, strain RM11-1a, OD600, basal, 24 h (AID 1177).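 Also: cultures grown under basal conditions with no added stressor; test concentration not given here.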 Conditions: OD600, 24 h, higher = more signal, called active from +8 up or from −8 down.
A short description of assay [17]: E. coli acrAB mutant growth effects, primary screen, E. coli filamentation inducers, strain DRC39, OD650, 24 h (AID 1178).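 Also: growth measured as culture turbidity by optical density at 650 nm; test concentration not given here.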 Conditions: higher = more signal, called active from +8 up or from −8 down.
The nature of assay [18]: E. coli acrAB mutant growth effects, primary screen, E. coli filamentation inducers, strain DRC39, OD650, 48 h (AID 1179).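 Also: screen aims at cell division blockers that make cells filament.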 The following applies: E. coli DRC39 delta-acrAB growth, higher = more signal, called active from +8 up or from −8 down.
A short description of assay [19]: RPMI8226 myeloma cell viability, profiling panel, resazurin fluorescence, basal, 24 h, PK04 Diversity Set (AID 1180).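 Also: RPMI8826 multiple myeloma cell line at 5000 cells per well; test concentration not given here.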 The following applies: higher = more signal.
The target of assay [20] is E3 ubiquitin-protein ligase XIAP (Homo sapiens) (UniProt P98170). Description: XIAP binders, primary screen, biophysical, small-molecule microarray, fluorescence 635 nm (AID 1181).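 Also: score merges 667 nm emission and signal to noise over triplicate slides.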 Conditions: small-molecule microarray binding, higher = more signal.
Chain of E3 ubiquitin-protein ligase XIAP (Homo sapiens) (P98170 whole entry, looked up): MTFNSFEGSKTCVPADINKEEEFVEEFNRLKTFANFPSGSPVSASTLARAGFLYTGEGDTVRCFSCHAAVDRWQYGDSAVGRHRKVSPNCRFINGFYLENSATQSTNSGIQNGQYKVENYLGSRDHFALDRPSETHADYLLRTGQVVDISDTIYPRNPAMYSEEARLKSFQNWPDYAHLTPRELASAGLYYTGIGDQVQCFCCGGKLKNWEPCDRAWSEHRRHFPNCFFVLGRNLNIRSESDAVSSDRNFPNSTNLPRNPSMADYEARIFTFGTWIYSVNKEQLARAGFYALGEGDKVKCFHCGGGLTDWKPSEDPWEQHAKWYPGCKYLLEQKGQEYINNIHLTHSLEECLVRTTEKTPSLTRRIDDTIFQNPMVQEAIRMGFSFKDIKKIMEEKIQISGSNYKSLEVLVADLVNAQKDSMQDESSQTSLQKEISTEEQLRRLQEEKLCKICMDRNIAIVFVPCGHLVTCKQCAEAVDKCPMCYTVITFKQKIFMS

As to `C=C(/C(=C/C[C@@H](OC(=O)c1ccncc1)c1ccccc1OCCO)c1cc(C(=O)OC)ccc1OC)C(C)C`, the z-score in assay [1] is 1.36; in assay [2], 0.38; in assay [3] it was 0.92; in [4] it was -3.25; in assay [5], -2.11; in assay [6] it was 2.74. Besides, the z-score in assay [7] is -0.158 (inactive); in assay [8], 0.00511; in assay [9], -1.71; in assay [10] it was -0.108 (inactive); in assay [11], -0.0182; in assay [12] it was -0.0905 (inactive). The z-score in assay [13] is -0.9 (inactive); in assay [15], 0.424 (inactive); in [16] it was -0.0487 (inactive); in assay [17], 0.315 (inactive); in assay [18], 0.227 (inactive); in assay [19] it was -0.722. The composite z-score in [14] is -1.82 (inactive); in assay [20] it was 0.153.
For the compound `CN(C)CCCNC(=O)[C@@H]1c2ccccc2C(=O)N(Cc2ccc(OC(F)(F)F)cc2)[C@H]1c1ccc(CO)cc1`, the z-score in [1] was 1.71; in assay [2], 1.91; in [3], -0.0979; in [4], 0.584; in assay [5] it was -2.39; in assay [6], 3.72. For the same compound, the z-score in [7] was -0.463 (inactive); in assay [8], -0.114; in assay [9], -1.13; in assay [10], 0.989 (inactive); in assay [11], -0.39; in assay [12], 0.0639 (inactive). The z-score in assay [13] is 0.983 (inactive); in [15] it was 0.407 (inactive); in [16], 1 (inactive); in assay [17], 0.897 (inactive); in assay [18], -0.193 (inactive); in assay [19], 0.818. Besides, the composite z-score in [14] was 0.853 (inactive); in assay [20], -0.117.
With `C=C(CCCC)C(=O)CC[C@@H](OC(=O)c1ccccc1-c1ccccc1C(=O)O)c1cccc(OCCO)c1`, the z-score was 0.78 in assay [1]; 1.12 in [2]; 0.215 in assay [3]; -3.41 in [4]; -3.91 in assay [5]; -1.88 in [6]. Besides, the z-score in assay [7] is 0.584 (inactive); in [8], -0.694; in assay [9], 0.0735; in assay [10] it was 0.675 (inactive); in assay [11], -0.269; in assay [12], -1.46 (inactive). Besides, the z-score is -0.348 (inactive) in [13]; 0.543 (inactive) in [15]; 0.134 (inactive) in assay [16]; -0.285 (inactive) in assay [17]; -0.549 (inactive) in assay [18]; -0.301 in [19]. For the same compound, the composite z-score in assay [14] is -0.556 (inactive); in assay [20], -0.23.
For the compound `COc1ccc(C(O)C2C=CC3C(=O)N(Cc4ccccc4)C(=O)C3N2n2cnnc2)c2ccccc12` (stereo not given), the z-score in assay [1] was 0.0609; in [2] it was 0.936; in [3], 0.0591; in [4], 0.405; in [5] it was -1.34; in assay [6] it was -0.722. The z-score in [7] was 0.895 (inactive); in assay [8], -0.992; in assay [9] it was -0.129; in assay [10] it was -0.96 (inactive); in assay [11] it was -1.05; in [12] it was 0.373 (inactive). The z-score is -1.47 (inactive) in [13]; -0.722 (inactive) in assay [15]; -0.975 (inactive) in [16]; -0.597 (inactive) in assay [17]; -0.706 (inactive) in assay [18]; -1.06 in assay [19]. Further, the figures for the composite z-score in assay [14] and in [20] were -0.609 (inactive) and 0.176, respectively.
Regarding `O=C(O)[C@]1(Cc2ccccc2)N=C(c2ccc(OCCCO)cc2)O[C@@H]1c1ccccc1`, the z-score was 1.07 in assay [1]; -1.44 in assay [2]; 0.493 in assay [3]; 0.427 in assay [4]; 0.261 in assay [5]; -0.121 in [6]. Besides, the z-score was 0.766 (inactive) in assay [7]; -0.833 in [8]; -0.38 in [9]; 0.455 (inactive) in assay [10]; 0.424 in [11]; -1.13 (inactive) in assay [12]. The z-score is 0.723 (inactive) in assay [13]; -0.912 (inactive) in assay [15]; -0.002 (inactive) in [16]; 0.0717 (inactive) in assay [17]; 1.01 (inactive) in [18]; 1.09 in assay [19]. Further, the composite z-score in [14] was 0.84 (inactive); in assay [20], -0.258.
Regarding `Cc1ccc(S[C@]2(C(=O)O)CC(=O)N(Cc3ccccc3Cl)[C@@H]2c2ccc(CO)cc2)cc1`, the z-score in [1] is 0.322; in [2] it was 0.152; in assay [3], -0.0394; in [4], -0.217; in [5], -1.44; in assay [6], -0.0706. Also, the z-score was -0.672 (inactive) in assay [7]; -0.509 in [8]; 1.37 in assay [9]; -0.462 (inactive) in assay [10]; -0.739 in assay [11]; -0.399 (inactive) in assay [12]. The z-score was -0.465 (inactive) in assay [13]; 1.42 (inactive) in assay [15]; 0.573 (inactive) in assay [16]; 0.21 (inactive) in [17]; 0.224 (inactive) in assay [18]; 0.148 in [19]. The composite z-score is 0.0962 (inactive) in assay [14] and -0.0749 in assay [20].
Turning to `C=CCN1Cc2ccccc2C[C@@]2(N=C(c3ccc(OCCCO)cc3)O[C@H]2c2ccccc2)C1=O`, the z-score is -1.46 in assay [1]; 0.906 in assay [2]; -1.05 in assay [3]; -3.52 in [4]; -3.95 in assay [5]; 0.166 in assay [6]. Moreover, the z-score was 1.4 (inactive) in assay [7]; -1.03 in assay [8]; -2.48 in [9]; -3.12 (inactive) in assay [10]; 0.211 in [11]; -5.82 (inactive) in [12]. In addition, the z-score was -3.09 (inactive) in assay [13]; 0.535 (inactive) in assay [15]; 0.0893 (inactive) in assay [16]; -0.137 (inactive) in assay [17]; 0.468 (inactive) in assay [18]; -4.81 in [19]. Besides, the composite z-score in assay [14] is -0.13 (inactive); in assay [20], -0.031.
With `C=CC[C@@]12N=C(c3ccc(OCCCO)cc3)O[C@@H]1c1ccccc1N(CCS(=O)(=O)c1ccccc1)C2=O`, the z-score is 0.4 in assay [1]; 0.962 in assay [2]; 1.05 in [3]; -1.41 in assay [4]; -1.02 in [5]; 0.381 in assay [6]. The z-score is 2.23 (inactive) in assay [7]; -0.899 in assay [8]; -1.22 in assay [9]; -1.54 (inactive) in [10]; 0.653 in assay [11]; 0.0618 (inactive) in [12]. Also, the z-score is -1.97 (inactive) in [13]; -0.251 (inactive) in assay [15]; 0.379 (inactive) in assay [16]; 0.907 (inactive) in [17]; 1.6 (inactive) in [18]; -1.07 in assay [19]. In addition, the composite z-score in [14] was 0.0628 (inactive); in [20], 0.0303.
Regarding `O=C(CS)NCCCCCCNC(=O)[C@@H]1C[C@@H]2C(=O)N3CCC[C@H]3C(=O)N2[C@@H]1c1cccc(OCCO)c1`, the z-score in assay [1] is 2.14; in assay [2], 0.426; in assay [3], 1.02; in assay [4] it was 0.0848; in assay [5], 0.449; in assay [6] it was -0.151. Moreover, the z-score in assay [7] was 0.193 (inactive); in assay [8], 0.0158; in assay [9], 0.111; in assay [10], -0.659 (inactive); in assay [11], -0.306; in assay [12] it was -0.21 (inactive). In addition, the z-score in assay [13] was 0.832 (inactive); in assay [15] it was 0.42 (inactive); in [16], -1.5 (inactive); in assay [17], 0.743 (inactive); in [18], 1.65 (inactive); in [19], 0.356. Further, the values for the composite z-score in assay [14] and in assay [20] were -0.968 (inactive) and 0.0022, respectively.
